aSyn UTR inh: MLPCN primary screen, SNCA 5' untranslated region; AID 1813, 2009; 0.82% of 300,000 active; alpha-synuclein 5'UTR reporter, inhibitor activity; inhibition, % (tested at 7.5 µM); in the data active = inhibition above about 60%;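 also: H4 neuroglioblastoma cells stably carrying SNCA 5'UTR luciferase fusion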
TROY NFkB inh: inhibitors of TROY-driven NF-kB signaling, primary screen, Q293 LMP1-TROYcd cells, NF-kB luciferase, uHTS | Q293 LMP1-TROYcd NF-kB luciferase reporter, 4 h | inhibition, % at 10 µM | 0.98% of 360,000 active | AID 1347056, 2019;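 active = compounds whose plate-normalised and pattern-corrected inhibition of the luciferase reporter signal at the single screening dose is 50% or more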
HIF-2a block: HIF-2a reporter inhibitors, primary screen, luminescence, 786-0 RCC cells; 786-0 RCC cells HIF-2a reporter, luciferase luminescence, overnight; inhibition, % at 18.8 µM; 0.72% of 360,000 active;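 active = inhibition of the luminescence signal of 40% or more relative to plate controls, in a single-dose primary screen at 18.75 µM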
TWEAK Fn14 block: inhibitors of TWEAK-Fn14 signaling, primary screen, luciferase reporter cells, uHTS. inhibition, % at 10 µM. 2% of 360,000 active. TWEAK-stimulated Fn14 reporter cells, luciferase luminescence, 8 h; in the data active = inhibition above about 50%
HSP90 inh: HSP90 inhibitors, primary screen, cell lysate, luminescence; Rabbit reticulocyte lysate, luciferase refolding luminescence, 3 h; Heat shock protein HSP 90 (rabbit reticulocyte lysate; luciferase refolding); inhibition, % at 5.6 µM; AID 1789, 2009; 0.91% of 290,000 active;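 active = inhibition above the screen-wide mean plus 3 SD, computed separately per campaign, cut at about 16% in these data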;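 also: inhibitors lower the luminescence because luciferase stays unfolded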
C8 TRAIL sens: viability loss with TRAIL in NB7+C8 cells, primary screen, TRAIL sensitizer project, cell-based, ATPlite luminescence. inhibition (viability loss, TRAIL sensitization), % at 10 µM. 1% of 360,000 active. AID 624354, 2012;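 active = compounds causing at least 50% loss of cell viability in the single-dose screen, relative to plate controls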
Of the large screens only hits and unclear results are named; the others gave an inactive call. Rows were chosen to be rich in hits. Some 3.9% of all compounds tested hit in one or more screens of this group.

Cc1ccc(-c2nn3cnnc3c3ccccc23)cc1C	aSyn UTR inh 64.2
CCN(CC(=O)NCc1ccc(F)cc1)C(=O)/C=C/c1ccc(OC)c(S(=O)(=O)NC(C)C)c1	aSyn UTR inh 63
Cc1nc(Nc2ccc(Cl)c(Cl)c2)sc1C(=O)Nc1ccccc1	TWEAK Fn14 block 84
Cc1ccc(NC(=O)C2CC(=O)N(Cc3ccccc3)C2)cc1S(=O)(=O)N1CCCCCC1 (stereo not drawn)	TROY NFkB inh 61, TWEAK Fn14 block 88
O=C(NN=Cc1ccc2c(c1)CCN2)c1cccs1	C8 TRAIL sens 50 (no result: aSyn UTR inh, HSP90 inh)
N/C(=N\OC(=O)Cc1cccc2ccccc12)c1ccccn1	none
CCN1/C(=C/c2ccc3cc(C)cc(C)c3[n+]2CC)Sc2cc(C)ccc21	none (no result: aSyn UTR inh)
O=C(NNC(=O)c1cc(OCC(F)(F)F)ccc1OCC(F)(F)F)c1cccc(C(F)(F)F)c1	C8 TRAIL sens 52
Cc1cc(C(=O)N/N=C/c2cc(Br)ccc2OC(=O)c2ccc(Br)cc2)n[nH]1	aSyn UTR inh 84.0 (no result: TROY NFkB inh, HIF-2a block, TWEAK Fn14 block, C8 TRAIL sens)
Cc1ccc(NC(=O)c2ccc(C)cc2)cc1	TWEAK Fn14 block 59, C8 TRAIL sens 73 (no result: HSP90 inh)
O=C(CSc1nc2ccccc2s1)Nc1ccc(Cl)c(S(=O)(=O)N2CCOCC2)c1	TWEAK Fn14 block 65
Cc1ccc(OCC(=O)Nc2ccccc2C(N)=O)cc1	C8 TRAIL sens 52.2
CC(NC1=CC(=O)c2cccnc2C1=O)C(O)c1ccccc1 (stereo not drawn)	C8 TRAIL sens 83 (no result: aSyn UTR inh, HSP90 inh)
O=C(Nc1cccc([N+](=O)[O-])c1)c1cc2ccccc2cc1O	TWEAK Fn14 block 83, C8 TRAIL sens 60
CCCCn1c(NC(=O)c2ccccc2)nc2ccccc21	none
COC(=O)C[C@H](NC(=O)Cn1cc(C)c(=O)[nH]c1=O)C(=O)OC	none (no result: aSyn UTR inh, HSP90 inh)
COc1ccc(-c2csc(/C(C#N)=C\c3ccc(OC)c([N+](=O)[O-])c3)n2)cc1	none
O=C(Nc1nc(-c2ccccn2)cs1)C12CC3CC(CC(O)(C3)C1)C2	C8 TRAIL sens 60
CC(C)N1C(=O)/C(=C\c2nc3ccccc3c(=O)[nH]2)c2ccccc21	TWEAK Fn14 block 68 (no result: aSyn UTR inh)
c1ccc(COc2cccc(CN3CCCCC3)c2)cc1	TWEAK Fn14 block 103.2
Cc1c(C(=O)N2CCOCC2)sc2nc(-c3ccccc3)cn12	none
COc1ccc(-c2coc3c(C(=O)Nc4cccc(NS(C)(=O)=O)c4)cccc23)c(C)c1	none (no result: aSyn UTR inh, HSP90 inh)
COc1ccccc1/C=C/C(=O)NC(=S)Nc1ccccn1	none
O=C(CNC(=O)c1ccccc1F)c1ccccc1	TWEAK Fn14 block 62.3
CCCCCCc1cc2cc(-c3nnc(-c4ccccc4OC)o3)c(=O)oc2cc1O	none
C[C@H](CO)N1C[C@H](C)[C@@H](CN(C)Cc2ccncc2)OCCCC[C@H](C)Oc2ccc(NC(=O)CCCN(C)C)cc2C1=O	none (no result: aSyn UTR inh, HSP90 inh)
CC1=C(C(=O)N(C(C)C)C(C)C)CC(CC(=O)NC2CCCC2)C(=O)N1CCC1=CCCCC1 (stereo not drawn)	none (no result: aSyn UTR inh, HSP90 inh)
Cc1ccc(C2C3=C(CC(C)(C)CC3=O)N=C3c4ccccc4C(=O)C32)cc1 (stereo not drawn)	TWEAK Fn14 block 58 (no result: aSyn UTR inh)
Clc1ccc(-n2nnc(-c3nccs3)n2)cc1Cl	none
CCOC(=O)c1ccc(-n2c(C)ccc2C)cc1	none
O=C(NCC1CCCO1)c1cc2c([nH]c3ccccc32)c(-c2cccc(Br)c2)n1 (stereo not drawn)	none
COc1ccc(/C=C/C(=O)NC(=S)Nc2ccccn2)cc1	C8 TRAIL sens 50.8
Clc1ncnc2c1oc1ccccc12	C8 TRAIL sens 65
O=C(/C=C/c1cccc([N+](=O)[O-])c1)c1ccc([N+](=O)[O-])o1	aSyn UTR inh 71, TROY NFkB inh 73, HIF-2a block 44, TWEAK Fn14 block 98 (no result: HSP90 inh)
Cn1c(/N=C/c2ccc3c(c2)OCO3)nc2ccccc21	none
COc1ccc2nc(NC(=O)CCNC(=O)c3ccco3)sc2c1	none (no result: aSyn UTR inh, HSP90 inh)
Cc1nn(-c2ccccc2)c2c1C(c1c(C)[nH]c(C#N)c1C)C(C#N)=C(N)O2 (stereo not drawn)	HSP90 inh 36.4

From PubChem
